A selection: hits, their analogues and other compounds. The true share with any hit is near 2.4%.
WRN helicase inh: inhibitors of human WRN helicase; WRN helicase unwinding, fluorescent forked duplex, kinetic; 0.46% of 360,000 active; Q14191; Potency, µM (doses to about 114 µM), for inactives: at the top dose activity change, negative = inhibition, most hits filed as inhibitors; further: on the % scale 0 is the no-effect control and ±100 the full control effect; nearly all actives have a fitted effect of over 55% in size
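Primary qHTS, 1536-well format. 20 nM WRN + compound, 15 min RT; start with 100 nM forked fluorophore/quencher duplex, 2 mM ATP (final); kinetic read ex 525/em 598 nm.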
POLK inh: DNA polymerase kappa (human) inhibition; Q9UBT6; purified Pol kappa, fluorescent DNA synthesis assay, 10 min; Potency, µM (doses to about 107 µM), for the others: top-dose activity, negative = inhibition, most hits filed as inhibitors; 0.53% of 400,000 active; further: on the % scale 0 is the no-effect control and ±100 the full control effect
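10 nM Pol kappa was preincubated with compounds for 15 min at room temperature. Reaction started with 50 nM (final) substrate. Fluorescence read kinetically at 0 and 10 min.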
FEN1 inh: inhibitors of human flap endonuclease 1; P39748; Recombinant FEN1 flap cleavage, fluorescence, 15 min; Potency, µM (series often up to 114 µM), for the others: at the highest dose activity change, negative = inhibition, most hits filed as inhibitors; 0.35% of 390,000 active; further: on the % scale 0 is the no-effect control and ±100 the full control effect; nearly all actives have a fitted effect of over 65% in size
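Steps: FEN1 (10 nM) dispensed; compound added by pin tool; 15 min at room temperature; substrate added to 50 nM final; reads at 0 min and 15 min; data normalized and fitted (four-parameter Hill).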
Pol eta inh: DNA polymerase eta (human) inhibition | Q9Y253 | recombinant Pol eta, fluorescent DNA replication assay | Potency, µM (series often up to 114 µM), without a hit: at the highest dose activity change, negative = inhibition, actives largely listed as inhibitors | 1.2% of 390,000 active | AID 588591; further: on the % scale 0 is the no-effect control and ±100 the full control effect
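Pol eta (10 nM) was preincubated with compounds for 15 min at room temperature, after which fluorescent replication substrate (50 nM final) was added to start the reaction. Fluorescence was read kinetically at 0 and 10 min.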
Pol iota inh: blocks human DNA polymerase iota activity; Potency, µM (series often up to 115 µM), for inactives: at the top dose activity, negative = inhibition, hits mostly inhibitors; Q9UNA4; 1% of 390,000 active; Pol iota fluorescent replication assay, 10 min; AID 588590
Target sequence (Q9UNA4 whole entry, looked up): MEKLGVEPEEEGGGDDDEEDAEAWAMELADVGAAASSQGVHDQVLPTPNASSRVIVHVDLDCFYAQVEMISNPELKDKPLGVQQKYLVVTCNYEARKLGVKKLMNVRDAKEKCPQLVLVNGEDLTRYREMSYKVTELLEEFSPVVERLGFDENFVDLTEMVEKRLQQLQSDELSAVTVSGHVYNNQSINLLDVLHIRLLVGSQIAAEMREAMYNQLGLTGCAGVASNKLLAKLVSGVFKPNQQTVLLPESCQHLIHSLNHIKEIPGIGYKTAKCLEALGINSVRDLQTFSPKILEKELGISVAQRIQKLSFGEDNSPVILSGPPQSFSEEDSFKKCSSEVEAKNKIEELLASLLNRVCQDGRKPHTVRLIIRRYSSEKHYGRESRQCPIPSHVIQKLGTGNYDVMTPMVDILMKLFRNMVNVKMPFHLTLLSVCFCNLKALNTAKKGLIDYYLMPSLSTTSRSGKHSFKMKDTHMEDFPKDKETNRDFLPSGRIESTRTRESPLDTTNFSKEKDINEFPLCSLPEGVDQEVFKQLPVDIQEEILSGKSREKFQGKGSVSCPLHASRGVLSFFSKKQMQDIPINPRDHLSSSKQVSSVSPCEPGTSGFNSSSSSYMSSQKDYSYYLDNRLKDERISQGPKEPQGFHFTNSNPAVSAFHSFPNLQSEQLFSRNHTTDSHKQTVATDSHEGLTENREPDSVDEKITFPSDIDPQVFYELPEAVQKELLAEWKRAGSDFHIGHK
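Fluorescent replication assay read twice, at 0 min and 10 min after adding 50 nM (final) substrate. Enzyme (10 nM) and compounds were first incubated 15 min at room temperature; enzyme-free buffer wells were negative controls.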
POLB inh: blocks human DNA polymerase beta activity | AID 485314 | P06746 | 1.3% of 340,000 active | Pol beta primer extension/strand displacement, fluorescence kinetic | Potency, µM (top dose mostly 114 µM), for inactives: at the top dose activity change, negative = inhibition, actives largely listed as inhibitors; further: on the % scale 0 is the no-effect control and ±100 the full control effect
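Human Pol beta at 10 nM; strand-displacement substrate 50 nM final. Compound exposure 15 min at room temperature before start, reaction 10 min at room temperature.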
Starred values were filed as active, the others as inactive; ? = inconclusive; nt = no result given; ! = repeats disagree; [ ] = another dose, or the depositor's remark. The call rests on the fitted dose curve; in most records, active means well fitted curve in the direction sought with a large enough effect; inconclusive means small, poorly fitted or top-dose-only effect, or another doubt; inactive means no such curve, though single readings can be large; an effect the other way counts as inactive or inconclusive. Potency means the concentration at half of the fitted maximal effect.

SMILES	WRN helicase inh	POLK inh	FEN1 inh	Pol eta inh	Pol iota inh	POLB inh
CCCOc1ccc2[nH]cc(C3=CCNCC3)c2n1	nt	-13%[19.4 µM]	nt	nt	nt	nt
CC(=O)Nc1cc(Cl)c(N=Cc2ccc(O)cc2O)cc1Cl	-18%	-8%[60.1 µM]	7%	79µM*	?	10µM*
CCOc1ccc(N2C(=O)/C(=C\c3cccs3)C(=O)NC2=S)cc1	40µM*	-9%	?	-15%	18µM*	?
O=c1[nH]c(=O)n(-c2ccc(F)cc2)c(O)c1/C=C1\C=Nc2ccccc21	?	?	-3%	89µM*	7.9µM*	17%
O=C(O)c1cccc2c1NC(c1cccc([N+](=O)[O-])c1)C1CC(Sc3ccccc3[N+](=O)[O-])C(Cl)C21 (stereo not given)	-32%	?	-26%	32µM*	?	?
CC(=O)OC1C[C@@]2(C)C(c3ccoc3)C[C@H]3O[C@@]32[C@@]2(C)C(=O)C(O)=C3C(C)(C)C(=O)C=C[C@]3(C)C12 (stereo not given in full)	nt	-10%[60.1 µM]	nt	nt	nt	nt
O=C1NC(=O)N(c2ccccc2)C(=O)/C1=C\C=C\c1ccccc1	32µM*	-11%	-1%	?	?	?
O=C(O[C@@H]1Cc2c(O)cc(O)cc2O[C@@H]1c1cc(O)c(O)c(O)c1)c1cc(O)c(O)c(O)c1	nt	nt	nt	nt	nt	0.45µM*
COC(=O)C1=Nc2ccccc2/C1=C\c1c(O)n(-c2cc(OC)ccc2OC)c(=O)[nH]c1=O	50µM*	-20%	-16%	?	-8%	-21%
O=c1[nH]sc2cc(F)ccc12	32µM*	6%	?	-4%	93%	?
CC(=O)O.CC(=O)O.[Cd]	nt	10µM*	nt	nt	nt	nt
C=CCc1cc(C=C2C(=O)NC(=O)NC2=O)cc(OC)c1OCc1ccc(C(=O)O)cc1	-11%	-20%	?	50µM*	?	?
C[C@H](N)[C@H](O)c1ccc(O)c(O)c1	nt	0.75µM*	nt	nt	nt	nt
CCCN(CCC)CCc1ccc(O)c(O)c1	nt	1%[60.1 µM]	nt	-5%[57.1 µM]	-2%[58.9 µM]	4%[57.1 µM]
COc1ccc(C(=O)Nc2ccc(-c3cc(C(F)(F)F)nn3-c3ccccc3)cc2)cc1OC	nt	-10%[60.1 µM]	-22%	-11%	?	?
COC(=O)C(O)(c1ccc(NC(=O)c2ccccc2)cc1)C(F)(F)F (stereo not given)	0%	-2%	16%	-25%	28%	1%
O=C(O)CCn1cc(C=C2C(=O)NC(=O)NC2=O)c(-c2ccc(Br)cc2)n1	?	-16%	12%	11%	?	22%
O=C1NC(=S)N(c2ccccc2F)C(=O)/C1=C\c1cccs1	50µM*	-10%	-6%	-3%	?	5%
O=C(NCC1CC1)c1cc([N+](=O)[O-])cc([N+](=O)[O-])c1	0%	-4%	-6%	-8%	145%	24%
COC[C@H]1OC(=O)c2coc3c2[C@@]1(C)C1=C(C3=O)C2CCC(=O)[C@@]2(C)C[C@H]1OC(C)=O (stereo not given in full)	nt	?	13µM*!	-3%[57.1 µM]	-4%[58.9 µM]	1%[57.1 µM]
C=C(C)C1CNC(C(=O)O)C1CC(=O)O (stereo not given)	nt	-5%[60.1 µM]	nt	nt	nt	nt
CNNC	nt	-7%[60.1 µM]	nt	nt	nt	nt
Cc1cccc(N2C(=O)NC(=O)/C(=C/c3cc4c(cc3[N+](=O)[O-])OCO4)C2=O)c1	50µM*	89µM*	-33%	-9%	?	0%
CN(CC(=O)N[C@H](CO)Cc1ccccc1)C(=O)[C@H](CCS(C)=O)NC(=O)[C@@H](N)Cc1ccc(O)cc1 (stereo not given in full)	nt	6%[19.4 µM]	nt	nt	nt	nt
CCOC(=O)C(SP(=S)(OC)OC)c1ccccc1 (stereo not given)	nt	-16%[60.1 µM]	nt	nt	nt	nt
SMILES	WRN helicase inh	POLK inh	FEN1 inh	Pol eta inh	Pol iota inh	POLB inh
CC(Cc1cccc(C(F)(F)F)c1)NCCCc1ccccc1 (stereo not given)	nt	8%[19.4 µM]	nt	nt	nt	nt
CCCCn1c(NS(=O)(=O)c2ccccc2)c(C(=O)OCC)c2nc3ccccc3nc21	-35%	-18%	-6%	?	34%	-13%
O=C1NC(=O)N(Cc2cccs2)C(=O)/C1=C/c1ccc(N2CCOCC2)cc1	56µM*	-7%	5%	4%	118%	-6%
CCN(CC)c1ccc(/C=C2/C(=O)NC(=O)N(CC3CCCO3)C2=O)cc1 (stereo not given)	-34%	-2%	?	3%	?	19%
CCN(CC)C(=O)c1ccc2c(c1)C1C(Cl)C(Sc3ccccc3[N+](=O)[O-])CC1C(C(=O)O)N2 (stereo not given)	-27%	?	?	18µM*	?	50µM*
C[C@@H](N)[C@@H](O)c1ccc(O)c(O)c1	nt	1µM*	nt	nt	nt	nt
COc1cc2c(cc1OC)-c1c(OC)c(OC)c(OC)c3ccnc(c13)C2=O	-4%	-19%	10µM*	-11%	?	-14%
COC(=O)c1c(Sc2ccccc2)c2ccccc2n1C	1%	?	10%	-5%	?	13%
CC(=O)Nc1cc([As](=O)(O)O)ccc1O	2%	-15%	-1%	-13%	?	-4%
c1ccc2c(c1)[nH]c1cnccc12	2%	3%	-5%	-16%	18%	34%
CCOP(=S)(OCC)O/N=C(\C#N)c1ccccc1Cl	nt	-4%[60.1 µM]	nt	nt	nt	nt
COC(=O)C1=C(c2ccc(F)cc2OCc2ccccc2)C[C@@H]2CC[C@H]1N2C(=O)NCc1ccco1	-21%	?	-18%	45µM*	?	nt
COc1ccc2c(c1)[C@@]13CCCCC1[C@@H](C2)N(C)CC3 (stereo not given in full)	nt	-2%[60.1 µM]	nt	nt	nt	nt
O=C(CSc1nnc(NC(=O)C2CCCCC2)s1)NCc1ccco1	-27%	-4%	-2%	-20%	41%	6%
CCCN1CCc2cc(O)cc3c2[C@H]1Cc1ccc(O)c(O)c1-3	0%	-10%[60.1 µM]	50µM*	-8%	14µM*	nt
CCn1c(N)c(C(=O)NC)sc1=S	56µM*	6%	8%	-4%	?	0%
CCOc1ccccc1NC(=O)NCc1ccc2c(c1)CCN2C(=O)c1ccccc1	nt	-21%[60.1 µM]	-2%	-11%	?	2%
CNS(=O)(=O)c1ccc(-c2ccc(C=C3C(=O)NC(=O)NC3=O)o2)cc1	?	3%	?	-8%	22µM*	?

High-throughput results: PubChem BioAssay, National Center for Advancing Translational Sciences (NCATS)
